This note sets out measurements from PubChem BioAssay (NCI).

The structures appear in SMILES notation. Compounds without any hit were thinned out: in the full panel of roughly 83,000, 20% have a hit.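 96-well plates, one dose, 48 hours. Percent growth reported; active if below 10.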 A number with no mark means an inactive call.

In the test the test system is NCI-H23 lung. The test can be described thus: NCI-60 one-dose screen, 48 h (100 = growth as untreated, 0 = no growth, -100 = all killed). The note with it: 10 µM unless noted.
For the compound `CCOc1ccc(NC(=O)CSc2oc(-c3ccccc3)nc2S(=O)(=O)c2ccc(C)cc2)cc1`, the growth is 67.4%.
For `O=C(/C=C/c1cccc(Cl)c1)c1ccc(Nc2nc(Nc3ccc(F)cc3)nc(Nc3ccc(Cl)cc3)n2)cc1`, the growth was 97.9%.
With `Cn1c(I)c(C#CCO[Si](C)(C)C(C)(C)C)c(=O)[nH]c1=O` the figure was 96.4%.
In the case of `CC(=O)Oc1ccc(C)cc1C` it was 103%; in that of `COc1cc(C2CC(c3ccc(Nc4nc(Nc5ccc(Cl)cc5)nc(Nc5ccc(Cl)cc5)n4)cc3)=NN2C(C)=O)cc(OC)c1OC` (centres undefined), 83.3%.
Turning to `c1cnc2c(-c3nc4ccc5[nH]ncc5c4c4c3CCCC4)c[nH]c2c1`, the growth was 22.4%.
With `COc1ccc(/C=C/C(=O)c2cc3c(N)c(C(=O)Nc4cccc5ccccc45)sc3nc2C)cc1` the figure was 85.1%; with `O=C1/C(=C/c2ccc([N+](=O)[O-])cc2)COc2ccc(O)cc21`, 96.6%; with `CCOCCNC1=C(Cl)C(=O)c2ccccc2C1=O`, 80.7%.
In the case of `CCN(CC)c1ccc(\C=N/N=C(N)/C(N)=N\N=C/c2ccc(N(CC)CC)cc2)cc1` it was 94.9%; in that of `CSc1nc2ccccc2cc1/C=C1/C=C(c2ccccc2)NC1=O`, 87.4%.
With `Cn1cc(-c2ccc3nc(-c4ccc(CC(=O)ONc5cc(C(C)(C)C)on5)cc4)cnc3c2)cn1`, the growth was 43.7%.
With `Nc1ncnc2c1C(c1ccccc1)c1ccc3ccccc3c1O2` (centres undefined), the growth was 77.5%.
With `N#Cc1nc(-c2ccc(F)cc2)oc1S(=O)(=O)N1CCOCC1` the figure was 70.3%.
